NTR1 ag: agonists of human NTR1, primary screen, imaging, U2OS cells, beta-arrestin-GFP, high content | Neurotensin receptor type 1 (Homo sapiens), P30989 | NTR1-U2OS beta-arrestin-GFP spot imaging, agonist mode | activation, % at 20 µM | actives 0.17% (n = 330,000) | AID 493036, 2011;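 active means activation at or above 40% of the spot to cytoplasm intensity ratio, with at least 20 cells analyzed; inconclusive means wells under 20 cells, flagged as cytotoxic or low count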;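 further: 0% = DMSO without peptide and 100% = 100 nM NTR1 peptide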
AHR act: AHR activators, primary screen, cell-based, luminescence, luciferase reporter, human | Aryl hydrocarbon receptor (Homo sapiens), P35869 | AHR-responsive luciferase reporter cells | activation, % at 5 µM | actives 2.5% (n = 320,000) | AID 2796, 2010; in the data active means activation above about 47%;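 further: 0% = vehicle wells and 100% = reference agonist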
Target sequence (P35869 whole entry, looked up): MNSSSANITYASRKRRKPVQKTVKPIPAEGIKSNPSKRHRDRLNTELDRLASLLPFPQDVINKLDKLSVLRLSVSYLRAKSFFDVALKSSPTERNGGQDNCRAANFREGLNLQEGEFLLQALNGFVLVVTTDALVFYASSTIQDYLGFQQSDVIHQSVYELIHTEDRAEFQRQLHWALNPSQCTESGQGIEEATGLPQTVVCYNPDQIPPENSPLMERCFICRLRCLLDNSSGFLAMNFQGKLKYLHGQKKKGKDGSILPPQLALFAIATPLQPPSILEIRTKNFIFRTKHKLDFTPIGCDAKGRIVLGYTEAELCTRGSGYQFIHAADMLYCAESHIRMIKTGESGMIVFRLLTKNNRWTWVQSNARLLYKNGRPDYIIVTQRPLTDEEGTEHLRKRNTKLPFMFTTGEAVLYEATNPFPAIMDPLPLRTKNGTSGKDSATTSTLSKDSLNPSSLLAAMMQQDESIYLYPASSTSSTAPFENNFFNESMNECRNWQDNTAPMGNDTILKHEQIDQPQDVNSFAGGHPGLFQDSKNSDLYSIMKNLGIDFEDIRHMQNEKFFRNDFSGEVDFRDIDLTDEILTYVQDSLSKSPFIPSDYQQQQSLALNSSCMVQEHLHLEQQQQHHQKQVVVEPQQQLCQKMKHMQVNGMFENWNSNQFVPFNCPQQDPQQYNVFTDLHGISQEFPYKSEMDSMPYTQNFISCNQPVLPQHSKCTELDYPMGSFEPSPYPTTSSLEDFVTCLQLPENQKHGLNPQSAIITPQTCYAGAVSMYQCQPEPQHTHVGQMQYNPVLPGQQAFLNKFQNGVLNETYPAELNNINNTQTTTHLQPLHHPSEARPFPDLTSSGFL
AI-2 QS mod: Vibrio harveyi AI-2 quorum sensing modulators, primary screen, JMH597 strain, luminescence/OD600 ratio | Vibrio harveyi JMH597 AI-2 luminescence/OD600 ratio, 9 h; stronger effect = lower value; strain lacks LuxN and CqsS sensors; 0 = neutral-control median | activity change, % at 7.5 µM | actives 0.4% (n = 300,000) | AID 2094, 2009; in the data active means activity change below about -75%, passing the limit was not always enough; inconclusive means no clear call, values can overlap the other calls;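 further: luminescence divided by OD600 gain over 9 h not by final OD600 alone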
Mot1-301 SUMO: yeast Mot1-301 growth rescue at high temperature, primary screen, SUMOylation pathway inhibitor project, S. cerevisiae, ATP luminescence, 38.5C. actives 1% (n = 320,000). S. cerevisiae Mot1-301 growth rescue; percent above DMSO median, 100 means doubled. growth rescue, % at 18.8 µM;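 active means every valid replicate shows activation above 250% relative to neutral control wells; inactive means the rest, any valid replicate at or below 250%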;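 further: OY570 slx delta 5 strain wells were the positive control but not used for scaling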
GRIN3A LBD mod: binders of NR3A ligand-binding domain, primary screen, biophysical, differential scanning fluorimetry, uHTS; Glutamate receptor ionotropic, NMDA 3A (GRIN3A) ligand-binding domain; NR3A LBD differential scanning fluorimetry, Tm shift; 0% = protein alone, 100% = glycine-bound protein; Tm shift relative to glycine control, % at 25 µM; actives 2.5% (n = 340,000); AID 1259313, 2017;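 active means melting temperature shift of at least 10% of the positive control shift, at one fixed dose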
H9c2 protect: cardioprotection against H2O2-induced cell death, primary screen, uHTS, H9c2 cells, ATPLite luminescence; H9c2 cardiomyocytes, H2O2 injury protection, 2 h; protection from H2O2 cell death, % at 20 µM; actives 0.63% (n = 360,000); AID 588492, 2011;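 active means compounds giving at least 50% protection of heart cells from peroxide-induced death in the single-dose screen, raw or plate-pattern-corrected value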;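 further: 0% = DMSO wells with peroxide and 100% = DMSO wells without peroxide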
* = called active by the depositor; ? = inconclusive; . = not tested or not shown. Shown are actives, neighbours in structure and some others; about 6.2% of the full set was active somewhere.

SMILES	NTR1 ag	AHR act	AI-2 QS mod	Mot1-301 SUMO	GRIN3A LBD mod	H9c2 protect
CCCCC(=O)NNC(=O)N1c2ccccc2Sc2ccccc21	-1	1	22	-25	-7	5
COCCn1cnc2c(c1=O)c1nc3ccccc3nc1n2/N=C/c1ccco1	0	-8	0	-22	-1	26
COc1cc(Cl)c(NS(=O)(=O)c2ccc(-c3ccc(=O)[nH]n3)o2)c(OC)c1	1	10	25	-7	16*	-4
COC(=O)c1nc(C(=O)OC)c(C(=O)OC)nc1C(=O)OC	-1	1	14	-15	1	2
Cc1cc(N=Nc2ccc(C)c(N=Nc3cc(C)c(N)cc3N)c2)c(N)cc1N	4	18	27	-36	10*	-17
Cc1cccn2c(=O)c(C=O)c(N3CCCCC3)nc12	1	7	25	11	-1	4
Cn1cccc1/C=N/NC(=O)c1cccs1	-1	5	5	1	-1	1
Cc1cc(NC(=O)c2c(Br)cnn2C)no1	-1	.	12	.	2	2
Cc1noc(C)c1NC(=O)N(C)C[C@H]1Oc2ccc(NC(=O)NC3CCCCC3)cc2C(=O)N([C@H](C)CO)C[C@@H]1C	0	3	.	-21	-2	-1
O=C(O)c1ccc(NCc2ccncc2)cc1	2	-1	25	9	-1	4
O=c1[nH]c(CSc2nc3ccccc3o2)nc2c1cnn2-c1ccccc1	9	27	-3	-17	-2	3
COc1ccc(C(=O)COC(=O)c2sc(C)nc2C)cc1F	4	-1	.	9	-3	-2
O=C(c1cccc(S(=O)(=O)N2CCCC2)c1)N1CCN(Cc2ccccc2)CC1	0	0	.	1	0	0
CC(=O)Nc1ccc(NC(=O)c2cc(-c3cc(C)cc(C)c3O)n[nH]2)cc1	0	7	6	5	35*	-2
CC(C)Oc1cccc(-c2cc(C(=O)NC(=S)N(C)c3ccccc3C(=O)O)c3ccccc3n2)c1	-2	50*	33	124	0	-12
O=c1cc(SCc2ccccc2)nc[nH]1	.	.	.	.	-2	6
COc1ccc(/C=C/C(=O)NC(=S)Nc2ccccc2C(=O)NC2CCCCC2)cc1	1	2	10	58	28*	8
CCCCN1CCc2c1nc1ccc(Br)cc1c2N	2	76*	23	10	-3	-19
CCCc1c(NC(=O)Nc2ccc(Cl)cc2Cl)cnn1-c1ccccc1	2	0	7	149	-9	-3
O=C(Nc1ccccc1F)c1ccc([N+](=O)[O-])s1	0	3	-115*	-34	0	0
COc1ccccc1OCC(=O)N/N=C/C=C/c1ccc([N+](=O)[O-])o1	1	6	-94*	11	-2	-2
Cc1ccc(N2C(=O)c3ccccc3C2=O)cc1	0	45	22	-29	0	0
C(=N\Nc1nc2ccccc2s1)/c1ccc2c(c1)OCO2	9	112*	-2	-2	9	-9
COc1ccc(NC(=O)C2CCCN(S(=O)(=O)c3ccc4[nH]c(=O)ccc4c3)C2)cc1 (stereo not given)	3	-1	13	15	1	5
O=C(Cc1ccccc1[N+](=O)[O-])Nc1ccc2c(c1)OCO2	2	61*	21	-10	0	-7
SMILES	NTR1 ag	AHR act	AI-2 QS mod	Mot1-301 SUMO	GRIN3A LBD mod	H9c2 protect
O=C(CSc1nnc(CCCN2C(=O)c3cccc4cccc(c34)C2=O)n1-c1ccccc1)NCCCO	1	-2	-1	-13	13*	4
CCOC(=O)C1CCCN(C(=O)c2ccc(-c3ccccc3)cc2)CC1 (stereo not given)	.	.	.	.	.	1
CC(C)NC(=S)N=Nc1c(O)[nH]c2ccc(C(C)C)cc12	2	67*	30	-2	-3	8
Cc1ccccc1C(=O)Nc1ccc(C(=O)N/N=C/c2ccc(O)cc2)cc1	-1	2	39	-14	28*	9
COc1ccc(C)cc1NC(=O)C(OC(=O)c1cnc(C)cn1)c1ccccc1 (stereo not given)	0	60*	33	3	4	2
O=[N+]([O-])c1ccccc1-c1cc(-c2cc(Cl)ccc2O)n[nH]1	.	30	69	-2	18*	-14
COc1ccc2nc(NC(=O)Nc3ccccc3)sc2c1	0	7	19	53	23*	-38
COc1ccc(Cl)cc1C=CC=NNS(=O)(=O)c1ccc(C)cc1	.	.	.	.	20*	7
CN(C)c1ccc(/C=C/c2ccc3ccccc3[n+]2C)cc1	4	-5	-92*	-1	-3	-15
O=C(CSC1=NS(=O)(=O)c2cc(Cl)ccc2N1)NCc1ccc(F)cc1	0	-2	36	131	-2	-5
CC1(C)SC(=S)N(/N=C/c2ccc(O)cc2)C1N(O)C(=O)Nc1ccc([N+](=O)[O-])cc1 (stereo not given)	12	15	31	-13	7	-11
Cc1cc(N/N=C/c2c(O)ccc3ccccc23)nc(-c2ccccc2O)n1	10	42	24	184	14*	1
COc1ccc(NC(=O)c2cc(-c3cc(Cl)ccc3C)n[nH]2)cn1	.	.	.	.	.	-10
CCCCN(C(=O)NC(=O)Nc1cc(C)ccc1C)S(C)(=O)=O	7	2	26	-4	-6	1
COCCNC(=O)C1(C)CCCN(CC(=O)c2ccc(OC)cc2)C1 (stereo not given)	.	.	.	.	.	3
CN(C(=O)c1ccc(Br)o1)C1CCCCC1	0	4	27	3	3	1
Cc1cccc(-c2noc(CCC(=O)N3CCN(c4cc(C)ccc4C)CC3)n2)c1	5	.	.	.	17*	-29
CCCc1cc(=O)oc2cc(OCC(=O)NC(Cc3ccc(Cl)cc3)C(=O)O)ccc12 (stereo not given)	-2	0	32	14	-2	6
